Screening results as filed in PubChem.
mHTT CaM bind: mHTT-calmodulin interaction abrogation; P42858; AlphaScreen His-mHTT/GST-CaM binding, luminescence; inhibition, % at 15 µM; 3.6% of 190,000 active; AID 1671202
Target sequence (P42858 whole entry, looked up, change not shown): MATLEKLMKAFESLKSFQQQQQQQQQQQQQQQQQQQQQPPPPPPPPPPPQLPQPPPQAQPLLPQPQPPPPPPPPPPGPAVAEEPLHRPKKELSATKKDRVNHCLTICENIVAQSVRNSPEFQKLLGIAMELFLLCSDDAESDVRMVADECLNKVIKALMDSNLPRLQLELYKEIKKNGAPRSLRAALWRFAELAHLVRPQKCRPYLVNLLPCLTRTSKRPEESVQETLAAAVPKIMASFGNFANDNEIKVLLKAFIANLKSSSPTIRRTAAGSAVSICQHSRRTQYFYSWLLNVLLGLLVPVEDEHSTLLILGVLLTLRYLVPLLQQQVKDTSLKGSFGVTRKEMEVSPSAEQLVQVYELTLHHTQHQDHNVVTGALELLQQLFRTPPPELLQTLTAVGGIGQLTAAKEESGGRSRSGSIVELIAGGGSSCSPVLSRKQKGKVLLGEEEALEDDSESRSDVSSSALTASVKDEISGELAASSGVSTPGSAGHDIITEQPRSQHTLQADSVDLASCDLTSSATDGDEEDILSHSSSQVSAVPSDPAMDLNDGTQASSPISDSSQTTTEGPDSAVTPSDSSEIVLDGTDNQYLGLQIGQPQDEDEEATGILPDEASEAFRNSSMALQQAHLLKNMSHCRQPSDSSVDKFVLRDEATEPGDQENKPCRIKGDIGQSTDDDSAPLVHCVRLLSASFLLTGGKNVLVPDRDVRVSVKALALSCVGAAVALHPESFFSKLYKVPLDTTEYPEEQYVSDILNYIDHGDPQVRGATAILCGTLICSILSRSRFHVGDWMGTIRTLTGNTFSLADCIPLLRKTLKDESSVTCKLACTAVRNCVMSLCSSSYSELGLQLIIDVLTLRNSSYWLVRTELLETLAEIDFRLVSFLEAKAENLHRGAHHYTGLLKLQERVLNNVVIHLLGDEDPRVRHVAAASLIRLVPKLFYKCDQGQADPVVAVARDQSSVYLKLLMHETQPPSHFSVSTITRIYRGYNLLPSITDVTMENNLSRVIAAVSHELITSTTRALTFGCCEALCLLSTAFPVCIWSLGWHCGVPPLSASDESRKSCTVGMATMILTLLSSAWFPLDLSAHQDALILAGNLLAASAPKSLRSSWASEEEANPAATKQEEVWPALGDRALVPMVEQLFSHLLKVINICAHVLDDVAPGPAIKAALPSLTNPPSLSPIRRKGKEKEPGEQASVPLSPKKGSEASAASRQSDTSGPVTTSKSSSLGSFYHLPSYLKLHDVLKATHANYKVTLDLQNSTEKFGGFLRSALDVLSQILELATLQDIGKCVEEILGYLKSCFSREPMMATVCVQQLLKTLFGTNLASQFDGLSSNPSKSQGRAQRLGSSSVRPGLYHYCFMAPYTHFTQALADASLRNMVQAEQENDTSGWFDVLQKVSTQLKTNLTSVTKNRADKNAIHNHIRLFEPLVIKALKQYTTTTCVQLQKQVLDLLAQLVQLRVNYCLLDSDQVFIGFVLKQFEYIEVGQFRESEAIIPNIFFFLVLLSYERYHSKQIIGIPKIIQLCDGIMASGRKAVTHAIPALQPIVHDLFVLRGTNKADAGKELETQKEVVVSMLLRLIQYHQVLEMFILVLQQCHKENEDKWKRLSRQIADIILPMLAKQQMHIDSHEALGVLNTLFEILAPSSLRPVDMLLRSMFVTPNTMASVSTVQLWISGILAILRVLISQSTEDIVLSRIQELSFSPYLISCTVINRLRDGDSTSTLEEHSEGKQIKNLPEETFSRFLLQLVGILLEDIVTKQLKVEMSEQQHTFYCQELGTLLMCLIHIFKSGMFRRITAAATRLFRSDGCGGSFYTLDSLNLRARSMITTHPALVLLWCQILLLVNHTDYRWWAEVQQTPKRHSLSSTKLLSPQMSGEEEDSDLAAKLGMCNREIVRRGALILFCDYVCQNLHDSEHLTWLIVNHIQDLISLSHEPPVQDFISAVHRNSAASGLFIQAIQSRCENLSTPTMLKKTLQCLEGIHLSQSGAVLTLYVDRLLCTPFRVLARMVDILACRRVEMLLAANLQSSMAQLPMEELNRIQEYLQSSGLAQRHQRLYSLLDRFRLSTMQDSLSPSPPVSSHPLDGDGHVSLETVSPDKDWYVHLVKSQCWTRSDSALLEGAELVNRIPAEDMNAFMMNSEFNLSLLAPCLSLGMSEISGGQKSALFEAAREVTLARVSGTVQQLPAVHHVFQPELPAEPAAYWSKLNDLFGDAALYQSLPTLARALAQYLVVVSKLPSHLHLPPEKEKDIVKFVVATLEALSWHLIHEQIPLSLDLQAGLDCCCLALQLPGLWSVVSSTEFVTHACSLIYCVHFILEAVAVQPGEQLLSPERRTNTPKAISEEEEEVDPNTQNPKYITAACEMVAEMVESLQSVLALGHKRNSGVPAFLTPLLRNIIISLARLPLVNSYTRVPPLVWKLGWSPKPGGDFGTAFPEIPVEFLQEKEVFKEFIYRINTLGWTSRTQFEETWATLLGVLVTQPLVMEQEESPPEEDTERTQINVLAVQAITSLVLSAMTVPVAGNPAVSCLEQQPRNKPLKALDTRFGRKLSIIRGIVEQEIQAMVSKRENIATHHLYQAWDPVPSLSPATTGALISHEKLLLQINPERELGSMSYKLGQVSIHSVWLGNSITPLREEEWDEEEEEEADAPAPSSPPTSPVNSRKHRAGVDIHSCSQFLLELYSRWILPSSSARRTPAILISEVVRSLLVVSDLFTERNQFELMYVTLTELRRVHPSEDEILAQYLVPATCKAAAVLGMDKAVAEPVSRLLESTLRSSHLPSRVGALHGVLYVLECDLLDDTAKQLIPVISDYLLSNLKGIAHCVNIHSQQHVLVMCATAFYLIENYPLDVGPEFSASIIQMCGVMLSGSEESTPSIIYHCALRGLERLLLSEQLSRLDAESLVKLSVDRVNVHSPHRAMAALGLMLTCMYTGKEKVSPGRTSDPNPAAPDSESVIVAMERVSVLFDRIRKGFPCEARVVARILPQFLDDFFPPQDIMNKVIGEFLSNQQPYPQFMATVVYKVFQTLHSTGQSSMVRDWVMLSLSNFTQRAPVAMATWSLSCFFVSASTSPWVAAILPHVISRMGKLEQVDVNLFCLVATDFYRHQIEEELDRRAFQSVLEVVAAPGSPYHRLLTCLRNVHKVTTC
Pf apPOL block: Pf-apPOL DNA polymerase inhibition. 0.25% of 210,000 active. AID 1794808. inhibition, % at 10 µM. Recombinant Pf-apPOL, molecular beacon fluorescence, 1.5 h
Large screens that a line does not name were inactive; ! = repeats disagree. This is a sample that favours compounds with a hit; in the whole collection about 3.6% have one here. Cut-off read from the data, not from the text of the source: active = inhibition above about 50%; inactive = the rest.

O=C(NCc1ccco1)C(=O)NCC1OCCN1C(=O)c1ccc2c(c1)OCO2 (stereo not drawn)	none
CC(C)N1CC2=C(OC(N)=C(C#N)C2c2cccs2)/C(=C/c2cccs2)C1 (stereo not drawn)	mHTT CaM bind 66 (no result: Pf apPOL block)
Cc1ccc2[nH]c3c(c2c1)CCC1C3=NNC1c1ccco1 (stereo not drawn)	mHTT CaM bind 79
COc1ccc(-c2ccc(CN3C(CC(C)C)C(=O)N(Cc4cn(Cc5ccco5)nn4)CCS3(=O)=O)cc2)cc1 (stereo not drawn)	none
COc1ccc(-c2[nH]n(-c3nc4ccccc4s3)c(=O)c2C=NCC2CCCO2)cc1 (stereo not drawn)	none
FC(F)(F)c1cccc(N=Cc2c(-c3ccccc3)nc3n2CCS3)c1	none (no result: mHTT CaM bind)
Nc1ccc2noc3c2c1C(=O)c1ccccc1-3	none
CCOC(=O)Oc1cc2oc(=O)sc2cc1Br	none
COc1ccc(C2CC(=O)C3=C(C2)Nc2ccccc2NC3c2ccc(N(C)C)cc2)cc1OC (stereo not drawn)	mHTT CaM bind 52
Oc1ccc(C2=Nn3c(nnc3-c3cccc(F)c3)SC2)cc1O	none
COc1ccc(NC(=O)COc2cc(C)c(Br)c(C)c2)cc1OC	none
CC[C@H]1C(c2ccccc2)=NN(c2ccccc2)[C@@H]1CO	none
COc1cc(C(=O)OCC(=O)c2ccc3ccccc3c2)cc(OC)c1O	none
Cc1cc(C)c(S(=O)(=O)NCCn2c(C)cc3ccccc32)c(C)c1	mHTT CaM bind 62
c1ccc(-c2nc(-c3ccccn3)nc(-c3ccccn3)n2)nc1	none (no result: Pf apPOL block)
COc1ncccc1CNC(=O)NCc1ccc(F)cc1	none
Cc1nc2c(C(=O)NCCN(C)C)c[nH]n2c(=O)c1Cc1ccccc1F	none
COc1ccc(C)cc1NC(=O)N1CCC(c2nc(C(=O)N(C)C)c(C)o2)CC1	none
Cc1ccc(NC(=O)Cn2[nH]c3c(cnc4ccc(F)cc43)c2=O)cc1C	none
Cc1ccc(C)c(N=Cc2cc3c(cc2[N+](=O)[O-])OCO3)c1	mHTT CaM bind 65.5 (no result: Pf apPOL block)
O=S(=O)(c1cccc(C(F)(F)F)c1)N1CCC(CN2CCCCCC2)CC1	mHTT CaM bind 98.5
COc1cc2c(cc1OC)C1(CCN(C)CC1)OCC2	none (no result: Pf apPOL block)
CCOC(=O)C(=O)NCC(c1ccc2c(c1)OCO2)N1CCOCC1 (stereo not drawn)	none
O=C(NCCNC(=O)c1c(Cl)cccc1Cl)c1c(Cl)cccc1Cl	none
COc1cccc(C(Nc2cc(C)ccn2)c2ccc3cccnc3c2O)c1 (stereo not drawn)	mHTT CaM bind 99
COc1cccc(N2CCN(c3ncc4c(n3)CCN(Cc3cccc(F)c3)C4)CC2)c1	mHTT CaM bind 57.6
O=C(O)CCCNc1cc(N2CCOCC2)c2noc3c2c1C(=O)c1ccccc1-3	mHTT CaM bind 52
CC1=C(C(=O)Nc2cccc(C(F)(F)F)c2)C(c2ccc(N(C)C)cc2)C2=C(CCCC2=O)N1 (stereo not drawn)	mHTT CaM bind 57
Cc1nc(OCC(=O)Nc2ccc(Cl)c(C(F)(F)F)c2)c2ccccc2n1	none
Cc1cc(Cl)ccc1OCC(O)CN1CCN(c2ccccc2)CC1 (stereo not drawn)	mHTT CaM bind 93
COCc1cc(C)nc(SCC(=O)Nc2cccc(C(F)(F)F)c2)c1C#N	none
O=[N+]([O-])c1cc(-c2cnc3ccccc3n2)ccc1Oc1cccc2cccnc12	none
COc1ccc(C(=O)N2CCN(c3ccc(C)c(Cl)c3)C(=O)C2C)cc1 (stereo not drawn)	none
CC(C)C(=O)N1CCN(c2nc3c(s2)CC(C(=O)NC2CC2)CC3)CC1 (stereo not drawn)	none
Cc1cccc(N2C(=O)c3cccnc3C2CC(=O)NC(C)C)c1 (stereo not drawn)	none
COc1ccc(-c2ccc(C(=O)N3CCc4ccccc4C3)s2)c(OC)c1OC	mHTT CaM bind 83
Cc1ccc(N(C)C(=O)c2ccc(Cn3cncn3)cc2)cc1	none
Cc1ccc2nc(CN3C(=O)c4ccccc4C3=O)cn2c1	none
Cc1ccc2n1CCN(C(=O)Nc1ccc(F)c(Cl)c1)C2C(C)C (stereo not drawn)	mHTT CaM bind 62
Cc1cc(C(=O)NCc2ccccc2)nc2ccnn12	none
COc1ccc(N=C2C(=O)Nc3ccc(C)c(Br)c32)cc1	mHTT CaM bind 64.0
N#CC1=C(N)OC(c2ccccc2)=C(n2cncn2)C1c1ccc(Br)cc1 (stereo not drawn)	mHTT CaM bind 57.0
COc1ccc(Cl)cc1NC(=O)CSC1=C(C#N)C(c2ccco2)C(C(N)=O)=C(C)N1 (stereo not drawn)	mHTT CaM bind 54.0
Cc1cccc(Nc2c([N+](=O)[O-])cc([N+](=O)[O-])c3cccnc23)c1	none
COc1ccc(NC(=O)C2CC(=O)N(C)C(=Nc3ccc(Cl)c(Cl)c3)S2)cc1 (stereo not drawn)	mHTT CaM bind 85
COc1ccc(-n2nc3c(c2NC(=O)/C=C/c2cc(OC)c(OC)c(OC)c2)CSC3)cc1	none
Cc1ccc(S(=O)(=O)N2CCC(=O)N([C@H](COCc3cccc(C(F)(F)F)c3)C(C)C)CC2)cc1	none
N#CCC(=O)c1ccc([N+](=O)[O-])cc1	mHTT CaM bind 98
O=[N+]([O-])/C=C/c1cccs1	none
CCOC(=O)CC[C@@H]1CC[C@]2(CCCN(Cc3cccs3)C2)O1	mHTT CaM bind 94
CC(C)Cn1c(=O)c(N2CCN(C(=O)c3cccc(F)c3)CC2)nc2ccccc21	none
Cc1nc(-c2n[nH]c(=S)n2C)cs1	none (no result: mHTT CaM bind)
COc1cc(CN2CCCCCCC2)cc(OC)c1O	mHTT CaM bind 72
COc1cc(OC)cc(C(=O)N2CCC3(C2)C(=O)N(C)c2ccccc23)c1 (stereo not drawn)	none
CCCC(=O)Nc1ccc2c(c1)CC(C(=O)NCC(=O)OC)CO2 (stereo not drawn)	none
COc1ccc(SCC(=O)Nc2nc(-c3cccc([N+](=O)[O-])c3)cs2)cc1	none
COc1ccccc1Oc1nc2c(c(=O)n(C)c(=O)n2C)n1Cc1ccc(F)cc1	none
Fc1ccc(C2Nc3ccc(OC(F)(F)F)cc3C3C=CCC32)cc1 (stereo not drawn)	none (no result: Pf apPOL block)
COc1ccccc1CNC(=O)c1ccc(N2CC3CC(C2)c2cccc(=O)n2C3)c([N+](=O)[O-])c1 (stereo not drawn)	none
CC1=C(C(=O)Nc2ccc(C)cn2)C(c2ccc(C)cc2)C2=C(CCCC2=O)N1 (stereo not drawn)	none
O=C(COc1ccccc1Cl)Nc1cc(F)ccc1F	none
CCn1cc2c3c(cccc31)CN(C(=O)c1ccc(OC)c(F)c1)CC2	mHTT CaM bind 52
COc1ccc(C(=O)N2CCCC3(C2)Nc2ccccc2NC3=NC(C)(C)C)cn1 (stereo not drawn)	none
COc1ccc2nc(N=Cc3nc(-c4ccccc4)oc3O)sc2c1	none
Cc1cc2c(cc1C)N[C@]1(C[C@H]3CCC(=O)N4CC[C@@H](C1)[C@@H]34)C(=Nc1ccccc1C)N2	none
COc1ccc(S(N)(=O)=O)cc1	none
Cc1ccc(S(=O)(=O)N=C2C=CC(=O)C=C2)cc1	none
Cc1cccc2oc(-c3cc(N=Cc4cccc([N+](=O)[O-])c4)ccc3O)nc12	none
C=C(C)COc1ccc2c(=O)c(Oc3ccc(C(=O)OC)cc3)coc2c1	none
Cc1ccc(-c2cc(C(=O)N3CCCCCC3)ccn2)s1	none
Cc1cc(NC(=O)CSc2nc3ccccc3s2)no1	none
O=C(c1ccc([N+](=O)[O-])cc1)N1N=C(C(F)(F)F)CC1(O)c1ccncc1 (stereo not drawn)	none
COc1ccc(C)cc1NCc1ccccc1[N+](=O)[O-]	mHTT CaM bind 77.4
Cc1cccc(OCC(=O)N2CCC(CCOc3cccnc3)CC2)c1	none
CCOc1cccc(CN2CCc3nc(Nc4cccc(OC)c4)ncc3C2)c1	none
CC(C)c1noc(C2CCCCN2Cc2ccccn2)n1 (stereo not drawn)	none
O=C(COc1ccc(F)cc1)N1CCN(C(=O)COc2ccc(F)cc2)CC1	none
O=C(NCc1ccc(N2CCOCC2)nc1)c1ccccc1C(F)(F)F	none
COCCNC(=O)C1CCN(Cc2cc3ccccc3n2Cc2ccccc2C)CC1	mHTT CaM bind 59.9
O=C1CC(NC(=O)c2ccc(=O)[nH]c2)CN1 (stereo not drawn)	none
Nc1ccc2nc(-c3cc(Cl)c(N)c(Cl)c3)[nH]c2c1	mHTT CaM bind 54
